A selection: hits, their analogues and other compounds. The true share with any hit is near 3.5%.
TEAD-YAP inh = TEAD-YAP interaction inhibition, primary screen, TEAD-YAP interaction inhibitor project, luminescence, HEK-TIYL cells | actives 1.4% (n = 640,000) | inhibition, % at 9.12 µM | TEAD-Gal4/YAP UAS-luciferase luminescence | AID 1259422, 2018; in the data active = inhibition above about 32%;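 note: 0% = median of test compound wells and 100% = reference inhibitor wells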
MITF primary = MITF inhibitors, primary screen, biochemical, AlphaScreen, human; Microphthalmia-associated transcription factor (Homo sapiens), O75030; AlphaScreen MITF homodimerization, bead proximity signal; inhibition, % at 2.6 µM; actives 0.91% (n = 650,000); AID 1259374, 2018; in the data active = inhibition above about 50%;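 note: 0% = vehicle wells with protein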
Target sequence (O75030 whole entry, looked up): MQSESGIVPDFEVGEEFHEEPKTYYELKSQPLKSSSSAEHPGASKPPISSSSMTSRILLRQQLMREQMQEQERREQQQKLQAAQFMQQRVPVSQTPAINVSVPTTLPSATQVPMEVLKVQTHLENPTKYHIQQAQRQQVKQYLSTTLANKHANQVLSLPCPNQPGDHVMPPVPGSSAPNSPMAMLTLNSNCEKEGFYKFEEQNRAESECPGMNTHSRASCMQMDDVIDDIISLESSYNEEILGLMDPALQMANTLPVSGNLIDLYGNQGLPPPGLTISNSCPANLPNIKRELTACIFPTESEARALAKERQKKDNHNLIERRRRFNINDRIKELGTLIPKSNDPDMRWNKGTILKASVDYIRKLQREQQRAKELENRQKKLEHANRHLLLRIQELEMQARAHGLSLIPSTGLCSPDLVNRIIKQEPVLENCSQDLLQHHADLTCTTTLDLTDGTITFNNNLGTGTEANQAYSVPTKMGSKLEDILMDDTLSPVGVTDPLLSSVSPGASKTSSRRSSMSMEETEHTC
FBW7 act = FBW7 E3 ligase activators, primary screen, biochemical, AlphaScreen, human; normalized activity (activation), % at 26.1 µM; AID 1259310, 2017; F-box/WD repeat-containing protein 7 (Homo sapiens), Q969H0; AlphaScreen FBW7–phospho-cyclin E peptide binding, activator screen; actives 0.13% (n = 650,000); in the data active = normalized activity above about 1.9%;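 note: purified mutant Fbw7 with reduced substrate affinity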
GPR151 activ = activators of human GPR151, primary screen, cell-based, PathHunter beta-arrestin, luminescence; G-protein coupled receptor 151 (Homo sapiens), Q8TDV0; PathHunter beta-arrestin GPR151 cells; activation, % at 11.2 µM; actives 1% (n = 650,000); AID 1508602, 2020; in the data active = activation above about 4.9%;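 note: 0% = median of compound wells and 100% = cells with positive control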
* = called active by the depositor.

SMILES	TEAD-YAP inh	MITF primary	FBW7 act	GPR151 activ
Cc1nn(C)c(C)c1-c1nc(NCCN2CCOCC2)c2ncn(-c3ccccc3)c2n1	21	18	0	0
COc1ccc(NC(=O)c2ccc(NC(=O)CSc3nnc(N)s3)cc2)cc1	-4	-7	8.2*	-1
Cc1ccc(-n2nc3c(c2NC(=O)C2CCCC2)CSC3)c(C)c1	4	17	1.9*	1
CCCCCCc1cnc(-c2ccc(Br)cc2)nc1	-8	8	0	-2
CNC(=O)c1ccccc1Nc1cc(Nc2ccc(C(=O)N(C)C)cc2OC)ncc1C(F)(F)F	57*	3	0	-1
O=C(CO)N/N=C/c1c(O)ccc2ccccc12	11	29	-1	-1
CN(C)c1ccc(C2NC(=O)c3ccccc3N2)cc1 (stereo not given)	56*	1	0	-4
COc1ccc(C2C(C#N)=C(N)N(c3cc(C(F)(F)F)ccc3Cl)C3=C2C(=O)CC(C)(C)C3)cc1OC (stereo not given)	6	8	0	0
NS(=O)(=O)c1ccc(NS(=O)(=O)c2ccc(O)c(C(=O)O)c2)cc1	8	2	0	1
Cn1cccc1CC(=O)N/N=C\c1cccc(Oc2ccccc2)c1	7	4	0	2
CCOC(=O)CSc1nc2sc3c(c2c(=O)n1C1CCCCC1)CCN(C)C3	15	4	2.3*	-1
COc1ccc(OC)c(CN2CCCC(C(=O)NN)C2)c1 (stereo not given)	-7	50	0	0
O=C1CC(NC23CC4CC(CC(C4)C2)C3)C(=O)N1c1cccc(Cl)c1 (stereo not given)	-5	-8	0	-1
N#Cc1cc2cc3c(cc2nc1NCCCNC(=O)Cc1ccccc1)OCO3	34*	10	0	-1
O=C(c1cc(COc2ccc3ncccc3c2)on1)N1CCC(N2CCSCC2)CC1	43*	-10	0	1
COc1ccc(S(=O)(=O)Nc2cc(OC)c(Cl)cc2OC)cc1	64*	14	1	1
CC(Oc1ccccc1)C(=O)Nc1ncc(Cc2ccccc2)s1 (stereo not given)	42*	0	0	-1
CC(Oc1cccc(Cl)c1)C(=O)Nc1cccc(F)c1 (stereo not given)	2	20	0	0
COc1ccc(/C=C2/C(=O)NC(=O)N(c3ccc(C(C)C)cc3)C2=O)cc1O	-7	2	1.9*	-1
N#Cc1ccc(COc2c(CO)cc(Br)cc2CO)cc1	-6	2	0	2
O=C(Nc1ccc(S(=O)(=O)N2CCCCC2c2cccnc2)cc1)c1ccccc1 (stereo not given)	8	-2	0	0
O=C(Nc1n[nH]c(NC(=O)c2ccc(Cl)cc2)n1)c1ccc(Cl)cc1	1	0	0	1
COc1ccc(C(=O)Nc2ccc(C(=O)N3CCCCC3)cc2)cc1	-10	3	1	-1
CCOC(=O)c1sc2nc3c(c(-c4ccco4)c2c1N)CCCC3	8	1	1	0
c1cncc(Nc2nc(NCCN3CCOCC3)c3ncn(-c4ccsc4)c3n2)c1	51*	-3	0	1
SMILES	TEAD-YAP inh	MITF primary	FBW7 act	GPR151 activ
O=C(CSc1nnc(CNC(=O)c2ccc(F)cc2)o1)c1ccc(Cl)cc1	11	14	0	0
COc1ccc(C2CC(=O)C3=C(C2)NC(C)=C(C(=O)OC(C)C)C3c2ccc(F)cc2)cc1OC (stereo not given)	42*	-14	0	0
CCOC(=O)c1[nH]c2c(c1C)C(=O)CC(c1ccc(F)cc1)C2 (stereo not given)	49*	-19	2.3*	1
O=C(CCl)NCCSc1ccc(Cl)cc1	57*	-2	0	1
CCOc1ccc(-c2cc(C(=O)Nc3cc(=O)n(C)c(=O)n3C)c3ccccc3n2)cc1	76*	-26	0	-2
c1ccc(-n2ncc3c(NC4CCCCCCCCCCC4)ncnc32)cc1	-5	31	0	1
COCCNCCCCOc1ccc(C)cc1[N+](=O)[O-]	-3	17	0	-1

Source: PubChem (The Scripps Research Institute Molecular Screening Center)
